PubChem BioAssay (NCATS)
Values without a mark were called inactive. Records with an inconclusive call do not appear. Activity calls are given as the source filed them.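 The calls were made as follows, unless noted: active = compounds whose dose series gives a full or clear partial fitted curve of increased nuclear translocation; inconclusive = weak partial curve or effect only at the top dose; inactive = no dose-dependent translocation response.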

Assays:
[1] = AP1 Signaling Pathway (AID 357; active = well fitted curve in either direction with a large enough effect, not every such curve was filed as active;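 also: ME-180 reporter cells stimulated with EGF at its EC50 level; % is scaled to controls: 0 for no effect and ±100 for the full control effect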); settings: ME-180 (cervical carcinoma) AP-1-bla reporter, EGF-induced, beta-lactamase ratio, 5 h; at 17.2 µM (top of the series) unless noted
In short: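 Modulation of EGF-driven AP-1 transcription was assessed with a beta-lactamase reporter in ME-180 cells. Compound and EC50 EGF were co-incubated 5 hours at 37 °C before 2.5-hour CCF4 loading at room temperature and dual-emission reading.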

[2] = biological target: Glucocorticoid receptor (Homo sapiens) (UniProt P04150); test: GR-GFP Redistribution (AID 450); also: potency is read from the fitted curve at half-maximal effect
Chain of Glucocorticoid receptor (Homo sapiens) (P04150 whole entry, looked up): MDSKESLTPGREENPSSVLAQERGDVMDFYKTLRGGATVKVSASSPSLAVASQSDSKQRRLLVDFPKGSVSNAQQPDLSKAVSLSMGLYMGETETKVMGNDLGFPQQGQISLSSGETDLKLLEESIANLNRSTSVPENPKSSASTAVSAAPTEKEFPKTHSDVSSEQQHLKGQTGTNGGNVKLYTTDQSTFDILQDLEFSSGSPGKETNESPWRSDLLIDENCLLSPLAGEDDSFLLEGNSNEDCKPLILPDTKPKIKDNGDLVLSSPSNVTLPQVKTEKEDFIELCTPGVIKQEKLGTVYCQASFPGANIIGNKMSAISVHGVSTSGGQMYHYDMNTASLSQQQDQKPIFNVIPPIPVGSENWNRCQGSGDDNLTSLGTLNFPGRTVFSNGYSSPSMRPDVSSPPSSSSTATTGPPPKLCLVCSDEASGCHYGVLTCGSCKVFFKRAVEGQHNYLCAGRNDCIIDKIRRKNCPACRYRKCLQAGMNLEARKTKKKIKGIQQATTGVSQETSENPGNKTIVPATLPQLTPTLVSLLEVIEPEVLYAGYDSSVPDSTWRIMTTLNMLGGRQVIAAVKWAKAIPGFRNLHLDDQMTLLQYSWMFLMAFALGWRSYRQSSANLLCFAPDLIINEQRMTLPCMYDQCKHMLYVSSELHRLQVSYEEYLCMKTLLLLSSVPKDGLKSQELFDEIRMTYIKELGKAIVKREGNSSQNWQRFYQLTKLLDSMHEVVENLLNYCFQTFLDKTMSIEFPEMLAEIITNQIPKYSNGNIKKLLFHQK

N#CC1=C(SCC(=O)c2ccc(Br)cc2)NC2=C(C(=O)CCC2)C1c1ccco1 (configuration not stated)
activity change, negative = inhibition [1]: -81.5% (active) | Potency [2]: > 20.6 µM

C=CCOn1c(=O)c(-c2ccc(OC)cc2)[n+]([O-])c2ccccc21
activity change, negative = inhibition [1]: -22.9% | Potency [2]: > 20.6 µM

CCCSc1nnc(NC(=O)Nc2ccc(F)cc2)s1
activity change, negative = inhibition [1]: -11.2% | Potency [2]: > 20.6 µM

CCN(CC)CCCn1c(C)cc2c(c1=O)C(c1ccccc1)C(C#N)=C(N)O2 (configuration not stated)
activity change, negative = inhibition [1]: 1.7% | Potency [2]: > 20.6 µM

CC(C)N1CC=C2C(C#N)=C(N)C(C#N)(C#N)C(c3ccccc3)C2C1 (configuration not stated)
activity change, negative = inhibition [1]: 26.3% | Potency [2]: > 20.6 µM

Oc1oc(-c2ccco2)nc1C=Nc1cccc(Cl)c1
activity change, negative = inhibition [1]: -27% | Potency [2]: > 20.6 µM

Cc1cc(=O)oc(C)c1C(=O)NCCN1CCOCC1
activity change, negative = inhibition [1]: 11.5% | Potency [2]: > 20.6 µM

Cn1c(N2CCOCC2)nc2c1c(=O)n(Cc1ccc(Cl)c(Cl)c1)c(=O)n2C
activity change, negative = inhibition [1]: -18.7% | Potency [2]: > 20.6 µM

CCSc1nnc(NC(=O)NC(CC)(C(F)(F)F)C(F)(F)F)s1
activity change, negative = inhibition [1]: -15.5% | Potency [2]: > 20.6 µM

CN1CCc2nc(SCC(=O)Nc3ccc(Cl)cc3)c(C#N)cc2C1
activity change, negative = inhibition [1]: 5.33% | Potency [2]: > 20.6 µM

Cc1cc(C)n(CC(=O)N2c3ccccc3Sc3ccccc32)n1
activity change, negative = inhibition [1]: -8.25% | Potency [2]: > 20.6 µM

N#Cc1c(N)n(CCOC(=O)c2ccc(Cl)cc2)c2nc3ccccc3nc12
activity change, negative = inhibition [1]: 19.1% | Potency [2]: > 20.6 µM

COc1ccc2c(c1OC)C(=O)N1c3ccccc3C(=O)N(c3ccccc3F)C21 (configuration not stated)
activity change, negative = inhibition [1]: -4.99% | Potency [2]: > 20.6 µM

Nc1nonc1-c1noc(-c2ccccc2)n1
activity change, negative = inhibition [1]: 7.84% | Potency [2]: > 20.6 µM

CCOc1ccc(S(=O)(=O)NC(C)(C)C)cc1-c1nc2c(C(C)(C)C)nn(C)c2c(=O)[nH]1
activity change, negative = inhibition [1]: -8.82% | Potency [2]: > 20.6 µM

CC(C)C[C@H]1C(=O)N2CCC[C@H]2[C@]2(O)O[C@](NC(=O)[C@@H]3C=C4c5cccc6[nH]c(Br)c(c56)CC4N(C)C3)(C(C)C)C(=O)N12 (some centres not stated)
activity change, negative = inhibition [1]: -20.7% | Potency [2]: > 20.6 µM

Fc1ccc2[nH]c3c(N4CCSCC4)ncnc3c2c1
activity change, negative = inhibition [1]: -16.7% | Potency [2]: > 20.6 µM

COc1ccc(N2CCN(C3CC(=O)NC3=O)CC2)cc1 (configuration not stated)
activity change, negative = inhibition [1]: -0.252% | Potency [2]: > 20.6 µM

N#CC(C#N)C(c1ccsc1)c1c(-c2ccccc2)[nH][nH]c1=O (configuration not stated)
activity change, negative = inhibition [1]: -20.2% | Potency [2]: > 20.6 µM

CCOC(=O)C1=C(CSc2nc3c(cc2C#N)CN(C)CC3)OC(N)=C(C#N)C1c1ccccc1 (configuration not stated)
activity change, negative = inhibition [1]: -2.2% | Potency [2]: > 20.6 µM

COc1ccc(N2CCN(c3oc(COc4ccc(Cl)cc4)nc3C#N)CC2)cc1
activity change, negative = inhibition [1]: -27.6% | Potency [2]: > 20.6 µM
